Reference: PubChem BioAssay
Unmarked numbers belong to inactive results. For part of these data: Entries with a potency or affinity are not part of this list. The source made the active and inactive calls. Unless noted, how the calls were made is not given here.

Experiments:
[1] = antimalarial activity against Dd2 strain (AID 2302;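 active means growth inhibition above 50% at the single 2 µM test dose, taken to imply half-maximal potency below 2 µM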;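 further: 0% = DMSO untreated growth and 100% = chloroquine plus artemisinin killed control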); details: P. falciparum Dd2 in RBCs, LDH growth readout, 72 h; at 2 µM; hits give high values
[2] = human hepatoma cell viability loss – ATP luminescence, cytotoxicity control for P. falciparum antimalarial project, primary screen (AID 2303;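 active means inhibition above 50%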;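 further: 0% = DMSO wells and 100% = digitonin-killed cells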); details: HepG2 viability, 24-48 h, at 10 µM, hits give high values
[3] = molecular target: L-lactate dehydrogenase (Plasmodium falciparum (isolate CDC / Honduras)) (UniProt Q27743); assay: PfLDH activity inhibition – cell lysate, 3D7 strain, counter-screen for P. falciparum growth inhibition project (AID 2304);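 further: 0% = vehicle and 100% = reference inhibitor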; details: P. falciparum 3D7 crude extract, LDH APAD/NBT absorbance; at 2 µM; hits give high values
Chain of L-lactate dehydrogenase (Plasmodium falciparum (isolate CDC / Honduras)) (Q27743 whole entry, looked up): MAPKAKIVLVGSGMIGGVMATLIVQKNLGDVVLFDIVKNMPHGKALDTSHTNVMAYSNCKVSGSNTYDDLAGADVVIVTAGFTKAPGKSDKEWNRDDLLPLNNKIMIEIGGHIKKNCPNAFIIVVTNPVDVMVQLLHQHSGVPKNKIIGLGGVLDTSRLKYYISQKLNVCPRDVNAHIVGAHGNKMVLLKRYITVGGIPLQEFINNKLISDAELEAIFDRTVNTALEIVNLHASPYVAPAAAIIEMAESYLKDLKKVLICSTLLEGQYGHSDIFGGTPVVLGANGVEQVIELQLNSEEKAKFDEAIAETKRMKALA

[4] = inhibition of 3D7 malaria parasite growth – strain 3D7 (AID 2306);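 further: 0% = DMSO wells and 100% = chloroquine plus artemisinin control wells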; details: P. falciparum 3D7 erythrocytic growth, LDH absorbance, 72 h; at 2 µM; hits give high values
[5] = molecular target: Calcium-dependent protein kinase 1 (Plasmodium falciparum (isolate 3D7)) (UniProt P62344); assay: PfCDPK1 kinase inhibitors, biochemical, TCAMS library (AID 1159585; cut-off not given, nearly all actives have IC50 up to about 0.98 µM;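 further: inhibitors leave more ATP so luminescence rises with inhibition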); details: recombinant PfCDPK1, Kinase-Glo ATP depletion luminescence
Chain of Calcium-dependent protein kinase 1 (Plasmodium falciparum (isolate 3D7)) (P62344 whole entry, looked up): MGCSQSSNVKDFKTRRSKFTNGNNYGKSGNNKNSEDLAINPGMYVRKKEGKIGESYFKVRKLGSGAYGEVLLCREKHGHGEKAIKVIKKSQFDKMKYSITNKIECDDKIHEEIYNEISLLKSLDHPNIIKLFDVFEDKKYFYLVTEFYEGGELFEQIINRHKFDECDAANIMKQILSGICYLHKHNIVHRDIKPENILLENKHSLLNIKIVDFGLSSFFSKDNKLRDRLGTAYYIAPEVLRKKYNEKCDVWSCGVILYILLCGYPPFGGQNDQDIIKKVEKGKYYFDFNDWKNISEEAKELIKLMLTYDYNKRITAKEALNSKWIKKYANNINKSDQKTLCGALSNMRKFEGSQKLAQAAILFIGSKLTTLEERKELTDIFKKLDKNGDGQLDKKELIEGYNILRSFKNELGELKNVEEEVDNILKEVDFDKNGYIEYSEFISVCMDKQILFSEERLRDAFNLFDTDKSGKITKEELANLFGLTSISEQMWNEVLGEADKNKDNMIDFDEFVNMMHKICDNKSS

[6] = molecular target: Plasmodium falciparum protein kinase 6 (PK6, PF3D7_1337100) (UniProt Q8IDW1); assay: PfPK6 kinase inhibitors, biochemical, TCAMS library (AID 1159586); details: recombinant PfPK6, Kinase-Glo ATP depletion luminescence
Chain of Plasmodium falciparum protein kinase 6 (PK6, PF3D7_1337100) (Q8IDW1 1-305): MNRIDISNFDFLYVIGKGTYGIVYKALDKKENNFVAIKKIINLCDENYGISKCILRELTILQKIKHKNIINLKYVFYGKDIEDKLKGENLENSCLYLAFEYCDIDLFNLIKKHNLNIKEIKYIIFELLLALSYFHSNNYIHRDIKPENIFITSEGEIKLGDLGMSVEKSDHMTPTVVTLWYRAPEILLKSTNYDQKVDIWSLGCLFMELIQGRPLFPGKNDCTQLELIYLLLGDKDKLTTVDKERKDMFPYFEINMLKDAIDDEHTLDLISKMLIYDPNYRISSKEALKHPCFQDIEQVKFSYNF

[7] = molecular target: Protein kinase 7 (PK7), Plasmodium falciparum 3D7 (PF3D7_0213400) (UniProt Q7YTF7); assay: inhibition of Plasmodium PK7 catalytic activity – biochemical, TCAMS antimalarial set, Kinase-Glo luminescence (AID 1159587); details: recombinant PfPK7, Kinase-Glo ATP depletion luminescence
Chain of Protein kinase 7 (PK7), Plasmodium falciparum 3D7 (PF3D7_0213400) (Q7YTF7 1-343): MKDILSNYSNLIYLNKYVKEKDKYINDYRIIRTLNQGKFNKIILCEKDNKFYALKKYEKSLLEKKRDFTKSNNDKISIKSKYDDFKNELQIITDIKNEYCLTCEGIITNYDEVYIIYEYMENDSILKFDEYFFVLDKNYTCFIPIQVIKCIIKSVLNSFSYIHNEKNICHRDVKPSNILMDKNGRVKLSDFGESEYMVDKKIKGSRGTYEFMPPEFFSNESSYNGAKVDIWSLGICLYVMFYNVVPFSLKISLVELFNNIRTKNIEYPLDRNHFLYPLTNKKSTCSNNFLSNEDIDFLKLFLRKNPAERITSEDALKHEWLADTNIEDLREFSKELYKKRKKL

[8] = molecular target: Calcium-dependent protein kinase 4 (Plasmodium falciparum (isolate 3D7)) (UniProt Q8IBS5); assay: PfCDPK4 kinase inhibitors, biochemical, TCAMS library (AID 1159588; cut-off not given, nearly all actives have IC50 up to about 0.91 µM); details: recombinant PfCDPK4, Kinase-Glo ATP depletion luminescence
Chain of Calcium-dependent protein kinase 4 (Plasmodium falciparum (isolate 3D7)) (Q8IBS5 whole entry, looked up): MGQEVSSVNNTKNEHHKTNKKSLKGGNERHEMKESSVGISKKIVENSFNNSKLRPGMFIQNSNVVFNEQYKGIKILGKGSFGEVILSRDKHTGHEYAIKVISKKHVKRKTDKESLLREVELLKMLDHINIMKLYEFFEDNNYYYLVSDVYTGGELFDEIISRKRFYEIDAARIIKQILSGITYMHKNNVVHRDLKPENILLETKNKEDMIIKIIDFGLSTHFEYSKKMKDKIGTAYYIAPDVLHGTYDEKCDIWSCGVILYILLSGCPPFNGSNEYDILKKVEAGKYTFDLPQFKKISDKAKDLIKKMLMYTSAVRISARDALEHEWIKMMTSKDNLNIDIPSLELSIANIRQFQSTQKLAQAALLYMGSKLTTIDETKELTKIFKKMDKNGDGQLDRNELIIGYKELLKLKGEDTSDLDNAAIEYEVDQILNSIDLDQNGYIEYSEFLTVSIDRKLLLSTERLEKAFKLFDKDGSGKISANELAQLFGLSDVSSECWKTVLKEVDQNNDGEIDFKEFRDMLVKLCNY

SMILES	growth inhibition [1]	inhibition [2]	inhibition [3]	growth inhibition [4]	outcome [5]	outcome [6]	outcome [7]	outcome [8]
CCOC(=O)c1ccc(Nc2cc(Nc3ccc(C(=O)OCC)cc3)nc(C)n2)cc1	33%	4%	4%	99% (active)	inactive	inactive	inactive	inactive
COc1cc2nc(NCc3ccccc3)nc(NCc3ccccc3)c2cc1OC	102% (active)	66% (active)	-3%	102% (active)	inactive	inactive	inactive	inactive
Cc1cc(=O)[nH]c(-n2nc(C)cc2NC(=O)C(c2ccccc2)c2ccccc2)n1	77% (active)	31%	-1%	96% (active)	inactive	inactive	inactive	inactive
COc1cc(NC(=O)c2sc(-c3ccc(Cl)cc3)cc2Cl)ccc1OCCN1CCCC1	21%	72% (active)	4%	93% (active)	inactive	inactive	inactive	inactive
COCCn1c(SC(C)C(=O)Nc2cc(C(F)(F)F)ccc2Cl)nc2ccccc2c1=O (stereo unspecified)	95% (active)	8%	4%	97% (active)	inactive	inactive	inactive	inactive
COC(=O)c1cccc(CNCc2cccc(-c3ccc(-c4nc5ccccc5[nH]4)s3)c2)c1	59% (active)	-2%	-6%	93% (active)	inactive	inactive	inactive	inactive
CC1(C)N=C(N)N=C(N)N1OCc1cccc(C#N)c1	2%	57% (active)	5%	94% (active)	inactive	inactive	inactive	inactive
Cc1cc(CN2CCC(N3CC(c4ccccc4)(c4ccccc4)OCC3=O)C2)ccc1O (stereo unspecified)	52% (active)	3%	3%	89% (active)	inactive	inactive	inactive	inactive
COc1cc(OC)cc(-c2nn(-c3ccc([N+](=O)[O-])cc3C#N)c(=S)n2CC2CCCO2)c1 (stereo unspecified)	75% (active)	9%	0%	98% (active)	inactive	inactive	inactive	inactive
O=C(Nc1ccc(OC2CCN(Cc3ccsc3)CC2)c(Cl)c1)c1cccs1	93% (active)	16%	1%	94% (active)	inactive	inactive	inactive	inactive
Nc1nc(-c2ccc3c(Nc4ccc(F)c(Cl)c4)ccnc3c2)cs1	88% (active)	13%	0%	100% (active)	inactive	inactive	inactive	inactive
COc1cc(NC(=O)c2ccc3oc4ccccc4c3c2)ccc1OCCN1CCCCC1	11%	12%	-4%	89% (active)	inactive	inactive	inactive	inactive
O=C(NCCCCCN1CCC(c2c[nH]c3ccccc23)C1)Nc1ccc(Cl)c(Cl)c1 (stereo unspecified)	19%	28%	1%	95% (active)	inactive	inactive	inactive	inactive
CC(C)COc1ccc(Cl)cc1Cc1ccc(-c2nc3ccc(Cl)cc3[nH]2)o1	96% (active)	19%	-1%	97% (active)	inactive	inactive	inactive	inactive
COCC(=O)Nc1nc2ccccc2[nH]1	1%	-14%	-5%	98% (active)	inactive	inactive	inactive	inactive
NS(=O)(=O)c1cccc(-c2ccc3nccc(-c4cccc(S(N)(=O)=O)c4)c3c2)c1	99% (active)	40%	4%	98% (active)	inactive	inactive	inactive	inactive
Cc1nnc2c(NC(=O)NC3CCCC3)cc3cc(-c4ccc(CN5CCN(C)CC5)cc4)ccc3n12	91% (active)	100% (active)	-1%	99% (active)	inactive	inactive	inactive	inactive
CC(C)[C@H](NC(=O)c1ccc(O)c(-c2cccc(C(F)(F)F)c2)c1)C(=O)NC1CCCc2ccccc21 (stereo partly specified)	25%	2%	7%	82% (active)	inactive	inactive	inactive	inactive
CN1CCCN(Cc2cccc(-c3ccc(NC(=O)c4cccc(C#N)c4)cc3)c2)CC1	96% (active)	27%	-6%	102% (active)	inactive	inactive	inactive	inactive
COc1ccc(C(=O)Nc2ccc(-c3nc4ccc(C)cc4[nH]3)cc2)cc1OC	38%	70% (active)	0%	100% (active)	inactive	inactive	inactive	inactive
CC(C)(C)c1nn(-c2ccccc2)c2[nH]c(=O)c(CNCc3ccc4c(c3)OCO4)cc12	32%	1%	3%	92% (active)	inactive	inactive	inactive	inactive

SMILES	growth inhibition [1]	inhibition [2]	inhibition [3]	growth inhibition [4]	outcome [5]	outcome [6]	outcome [7]	outcome [8]
COc1ccc2nccc([C@@H](O)CN3CCC(NCc4ccc5c(c4)OCCO5)CC3)c2c1	92% (active)	9%	-4%	101% (active)	inactive	inactive	inactive	inactive
COc1ccc2cc(C(=O)NC3CCC(CCN4CCc5cc(C#N)ccc5C4)CC3)[nH]c2c1 (stereo unspecified)	-1%	9%	-10%	88% (active)	inactive	inactive	inactive	inactive
CCN1CCC(N(Cc2ccc(-c3ccc(C(F)(F)F)s3)cc2)C(=O)Cn2c(CCc3cccc(F)c3F)nc(=O)c3ccccc32)CC1	95% (active)	47%	7%	93% (active)	inactive	inactive	inactive	inactive
CCOC(=O)c1ccc(NC(=O)Nc2cccc(-c3cccc(-c4nc5c(C)cccc5[nH]4)c3)c2)cc1	99% (active)	37%	0%	100% (active)	inactive	inactive	inactive	inactive
COc1ccc(-c2ccc(NC(=O)c3cccc(Cl)c3)c(F)c2)cc1CNC(C)C	14%	19%	-5%	93% (active)	inactive	inactive	inactive	inactive
Nc1nc(N)c2c(ccc3c2ccn3Cc2ccc(F)cc2)n1	96% (active)	66% (active)	1%	97% (active)	inactive	inactive	inactive	inactive
CCc1cn2c3c(cc(C(=O)N[C@@H](Cc4ccccc4)[C@H](O)CNC4CCOCC4)cc13)N(C(C)C)S(=O)(=O)CC2	99% (active)	0%	-2%	98% (active)	inactive	inactive	inactive	inactive
C=CCN1C(=O)CN(S(=O)(=O)c2ccc(-n3nc(C)cc3C)cc2)C1=S	-2%	5%	1%	93% (active)	inactive	inactive	inactive	inactive
O=C(Cc1ccccn1)Nc1cccc(-c2cccc(-c3nc4ccc(C(F)(F)F)cc4[nH]3)c2)c1	22%	26%	-2%	95% (active)	inactive	inactive	inactive	inactive
O=C(CN1CCCC1)Nc1cccc(C(=O)Nc2cccc(C(F)(F)F)c2)c1	83% (active)	9%	1%	95% (active)	inactive	inactive	inactive	inactive
O=C(CSc1nc(-c2ccccc2Cl)ns1)Nc1ccc2c(c1)OCO2	77% (active)	-8%	-5%	93% (active)	inactive	inactive	inactive	inactive
Oc1ccc(CCNCCCCCCNCCc2ccc(-c3ccccc3)cc2)cc1O	8%	72% (active)	1%	101% (active)	inactive	inactive	inactive	inactive
CC(C)c1ccc(NC(=S)NN=Cc2ccccn2)cc1	98% (active)	47%	-12%	100% (active)	inactive	inactive	inactive	inactive
COc1cc2c(c(Cl)c1OC)CCN(Cc1ccccc1)CC2c1ccc(C(N)=O)cc1 (stereo unspecified)	60% (active)	7%	-5%	97% (active)	inactive	inactive	inactive	inactive
COc1ccccc1N=C1SC(=Cc2cn(CC(=O)N3CCCc4ccccc43)c3ccccc23)C(=O)N1C1CCCCC1	99% (active)	10%	2%	100% (active)	inactive	inactive	inactive	inactive
CC(C)Oc1cccc(-c2ccc(C(=O)NCC3CCCN(Cc4cccc(C(F)(F)F)c4)C3)s2)c1 (stereo unspecified)	28%	10%	-2%	91% (active)	inactive	inactive	inactive	inactive
c1ccc(-c2cc(NCCCn3ccnc3)nc(-c3cccnc3)n2)cc1	6%	15%	0%	84% (active)	inactive	inactive	inactive	inactive
C/C=C/COc1ccc2ccccc2c1CNCCCCCCCCNCc1c(OC/C=C/C)ccc2ccccc12	86% (active)	100% (active)	3%	87% (active)	inactive	inactive	inactive	inactive
Cc1ccc2nc(-c3cc(-c4cccc(C#N)c4)cnc3N)[nH]c2c1	99% (active)	40%	1%	100% (active)	inactive	inactive	inactive	inactive
COc1ccccc1Nc1nc(C)cc(NCc2ccc(-n3ccnc3)cc2)n1	10%	5%	-2%	90% (active)	inactive	inactive	inactive	inactive
COc1ccc2ncc(F)c(CCN3C[C@H](CNCc4cc(C#N)c5c(c4)OCCO5)[C@H](O)C3)c2n1	64% (active)	7%	-5%	100% (active)	inactive	inactive	inactive	inactive
